# ChEMBL document CHEMBL3988442, “University of Dundee, Small-Polar-MMV Screening Library” (2021)
# About 420 (0.61%) of roughly 69,000 compounds showed an effect of 50% or more. Only a selection was taken, and strong results are over-represented in it overall.
# Target: T1, Histidine--tRNA ligase (Leishmania infantum) (UniProt A4I591)
# T1 sequence (whole entry): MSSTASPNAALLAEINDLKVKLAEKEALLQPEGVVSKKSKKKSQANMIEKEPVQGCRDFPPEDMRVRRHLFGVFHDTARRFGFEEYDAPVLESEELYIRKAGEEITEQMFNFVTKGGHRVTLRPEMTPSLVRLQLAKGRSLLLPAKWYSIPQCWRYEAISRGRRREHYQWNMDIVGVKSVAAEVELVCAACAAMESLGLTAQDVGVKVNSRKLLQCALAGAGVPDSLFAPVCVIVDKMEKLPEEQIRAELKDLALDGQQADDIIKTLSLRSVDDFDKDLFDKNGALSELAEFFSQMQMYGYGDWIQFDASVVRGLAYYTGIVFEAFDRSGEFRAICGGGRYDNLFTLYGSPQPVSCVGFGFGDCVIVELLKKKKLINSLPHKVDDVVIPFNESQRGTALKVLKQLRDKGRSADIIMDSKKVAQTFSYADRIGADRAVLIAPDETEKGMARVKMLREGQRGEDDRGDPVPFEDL
# Assay: Leishmania infantum Histidine tRNA synthetase (LdHisRS)
# Assay type: functional
# Design: scale not given: in the data most compounds retested in dose-response had high values
# Settings: 30 µM
row,Structure (SMILES),Percent Effect
1,CNC(=O)[C@@H]1CC[C@@H]2[C@@H](CCN2Cc2cn(C)c3ccccc23)O1,13.2%
2,Cc1cc(CN2CCc3nn(C)c(=O)cc3C2)no1,45.5%
3,O=C(Nc1cccnc1)C1Cc2nc(-c3ccsc3)sc2N1CC1CC1 (stereo not given),62.5%
4,COc1ccc(CC(=O)N2CC[C@@H]3NC(=O)CC[C@@H]32)cc1,8.77%
5,Cc1[nH]ccc1C(=O)N1C[C@H]2CC[C@@H]1CN(S(=O)(=O)N(C)C)C2,16.1%
6,Cc1nc(-c2ccoc2)n(CC(=O)N(C)CC(C)C)c1C,15.8%
7,Cc1ccnc(C(=O)N2C[C@@H]3CN(S(C)(=O)=O)CCO[C@@H]3C2)c1,8.77%
8,CC(C(=O)Nc1ccc(Cl)cn1)N1CCc2nn(C)c(=O)cc2C1 (stereo not given),102%
9,Cc1cccc(CN2C[C@@H]3COC[C@]3(CNC(=O)C3CC3)C2)c1,11.9%
10,CCCn1cc(NC(=O)c2ccc(S(=O)(=O)CC)cc2)ccc1=O,114%
11,CN(C)CCN1C(=O)C[C@@H]2[C@@H]1CCN2S(=O)(=O)c1ccccc1,13.6%
12,O=S(=O)(c1cccs1)N1CCN2C[C@H](OCC3CC3)C[C@H]2C1,10.5%
13,Cc1nn(C)cc1NC(=O)CC1CCN(CCc2ccccc2)CC1,5.67%
14,CN(C)c1nccc(N2CCO[C@H]3CN(Cc4nccn4C)C[C@H]32)n1,3.19%
15,Cn1cccc(NC(=O)N2CCC(Cc3ccccc3)C2)c1=O (stereo not given),106%
16,NC[C@H]1CC[C@H](C(NC(=O)c2ccccn2)c2ccccn2)CC1 (stereo not given in full),22.9%
17,O=C(NCC1(O)CCC1)c1c(O)cc(F)cc1F,-2.17%
18,Cn1cc(NC(=O)c2ccccn2)cc(Br)c1=O,15.4%
19,CCC1=N[C@@]2(CC[C@@H]3CN(CC(C)C)C[C@@H]32)C(=O)N1,11.1%
20,COC[C@]12COC[C@H]1CN(Cc1ccc3c(c1)OCO3)C2,1.98%
21,COc1ccc(CN2C[C@@H]3COC[C@H](N4CCN(C)CC4)[C@@H]3C2)cc1,1%
22,COc1ccc(Oc2cc(CN)ccn2)cc1,32.5%

row,Structure (SMILES),Percent Effect
1,COCCN(CC1CC1)c1nc(CCN)nc2sc(C)c(C)c12,32.7%
2,CCOC1CCN(C(=O)NCc2ccc(C(=O)N(C)C(C)C)cc2)CC1,16.7%
3,COc1cccc(CNCc2ccnc(N3CCOCC3)c2)c1OC,7.14%
4,COCCN(Cc1ccoc1)C(=O)c1ccccn1,16.4%
5,O=C(C[C@@H]1COC[C@H]2CN(Cc3ccccc3)C[C@@H]12)N1CCCC1,23.1%
6,CN(C)C(=O)CO[C@H]1CN(Cc2nccs2)[C@@H]2COC[C@H]12,9.91%
7,CN(C(=O)c1ccccc1NCC(=O)O)C(C1CC1)C1CC1,-4.2%
8,CS(=O)(=O)CCn1ccc(NC(=O)Cc2cccc(Cl)c2)n1,15.3%
9,COc1ccc(Oc2ncccc2F)cc1CN1CCCC1,15.8%
10,COc1cccn(Cc2nnc(-c3cccnc3)o2)c1=O,39.3%
11,CNc1nc2c(s1)C(c1ccccc1Cl)CC(=O)N2 (stereo not given),57.5%
12,CC(=O)Nc1ccc2nc(-c3nccn3CC(C)(C)CO)ccc2c1,10.6%
13,NC(=O)Cn1cc(NC(=O)N2CCC(c3ccccc3)CC2)cn1,16.5%
14,O=C(c1cocn1)N1C[C@@H]2CN(CC3CC3)CCO[C@@H]2C1,7.56%
15,CN(CCCOc1ccccc1Cl)C(=O)CN1C[C@@H]2CC[C@H](CC1=O)N2,17.7%
16,O=C(C1CCC1)N1C[C@@H]2CN(Cc3ccncc3)C(=O)[C@@H]2C1,15.8%
17,Nc1cccnc1N1CCN(c2ccccc2)CC1,8.33%
18,COc1ccc(CN2C[C@@H]3OCCN(C)[C@@H]3C2)cc1,19.3%
19,CCS(=O)(=O)N1CCO[C@H]2[C@H](Oc3ncccc3F)CC[C@@H]21,8.22%
20,N#CCCSc1sc2c(O)cc(O)nc2c1C#N,74.2%
21,c1ccc(-n2ncc(CNCC3CCCN3c3cccnn3)n2)cc1 (stereo not given),65.2%
22,Cc1nnc(SC2CCN(c3sccc3C#N)C2=O)[nH]1 (stereo not given),12.2%

row,Structure (SMILES),Percent Effect
1,CN1[C@H](Cn2cncn2)C[C@@H]2CN(C3CCOCC3)CC[C@@H]21,20%
2,CN(CCCN1CCCCCC1)C(=O)c1ccccc1NCC(=O)O,50.6%
3,Cc1cc(CNc2ccc(C(F)(F)F)cc2)no1,17%
4,Cc1c(CN2CCCCC2)c(O)n(CCO)c(=O)c1C#N,55.9%
5,Cc1nc(CN2C(=O)CC[C@@H]3[C@H]2CCN3C(=O)C2CCCO2)cs1 (stereo not given in full),15.4%
6,Cn1ccnc1Sc1ccc(N)cn1,91%
7,Cc1nc(CN2CCc3nn(C)c(=O)cc3C2)oc1C,14.9%
8,O=C(Cc1cccc(F)c1)N1C[C@H]2CN(Cc3ccccn3)C[C@H]2C1,15.4%
9,CCCn1nc2c(cc1=O)CN(Cc1nc(-c3ccoc3)no1)CC2,2.67%
10,CCN1CC[C@@]2(C(=O)N(C)C)CCN(C(=O)NC(C)C)CC[C@@H]12,15.5%
11,Cc1cc(N2CCC(O)CC2)nc(C)n1,13.7%
12,CCOC(=O)c1n[nH]cc1-c1cncn1CCCn1nc(C)cc1C,13.1%
13,Cc1ncsc1CN1C[C@@H]2CN(S(C)(=O)=O)CCO[C@@H]2C1,20%
14,COc1ccc(C)cc1CN1CCn2cccc2C1C (stereo not given),42%
15,Cc1cc(CN2CCCC2)cc(Oc2ccc3c(c2)CC(CN)O3)c1 (stereo not given),12.5%
16,NCC1CCN(C2CCN(c3ccc(-c4ccco4)cc3)CC2)C1 (stereo not given),64.3%
17,Cc1cccnc1NC(=O)NCc1ccc(N2CCNC(=O)C2)cc1,84.9%
18,CCN1C(=O)CO[C@@H]2CN(C(=O)C3CCOCC3)C[C@H]21,20.6%
19,CC(=O)N1CCC2(CC1)CC[C@@]1(C(=O)N(C)C)CN(S(C)(=O)=O)C[C@@H]21,13.2%
20,O=C(O)C1c2nc[nH]c2CCN1Cc1ccccc1-c1ccccc1 (stereo not given),28.8%
21,NC(=O)[C@@H]1CN2CCN(C(=O)C3CC3)C[C@@H]2[C@H]1c1ccccc1,2.04%
22,CC(C)[C@H](NC(=O)N1CCC(Cc2ccccc2)CC1)C(=O)O,-2.5%

row,Structure (SMILES),Percent Effect
1,Cc1nccn1-c1nccnc1C1CCCN(C2CCCC2)C1 (stereo not given),-4.2%
2,CCCc1ccc(CN2CCN(C(=O)NCC)[C@H]3CS(=O)(=O)C[C@H]32)o1,13.2%
3,CCOc1nnc(CNC2CCCN(c3ccc(C)nn3)C2)s1 (stereo not given),54.8%
4,Cc1cccc(CN2C[C@H]3OC(=O)N(CCCN4CCOCC4)[C@H]3C2)n1,22.3%
5,Cn1ncc2c1NC(=O)CC2c1ccccc1Cl (stereo not given),14.3%
6,c1cncc(NCCNC2CSCCSC2)c1,74.3%
7,CC(C)Oc1ccccc1C1CC(=O)Nc2nc(N3CCOCC3)sc21 (stereo not given),97.5%
8,CN(CC(O)CO)c1nc(-c2cccnc2)nc2c1CCNC2 (stereo not given),7.85%
9,CCN(Cc1cccc2c1OCO2)CC1CCCO1 (stereo not given),20%
10,COc1ccc(CC(=O)N2C[C@@H]3COC[C@]3(CN(C)C)C2)cc1,-47.1%
11,COCCN1CC[C@H]2CN(Cc3ccc(C)s3)C[C@@H]2C1=O,7.69%
12,COc1ncccc1CN1C[C@@H]2C[C@@H](C(=O)NCC3CC3)N(C)[C@@H]2C1,24.8%
13,O=C(NCC1CC1)[C@H]1C[C@@H]2CN(S(=O)(=O)Cc3ccccc3)C[C@H]1O2,-0.73%
14,COc1ccc(CN2C[C@@H]3OCCN(CCN(C)C)[C@@H]3C2)cc1,15.6%
15,COCCC(=O)N1CC[C@@H]2O[C@@H](C)C[C@H]2C1,15.3%
16,O=C(NC[C@H]1CC[C@H](c2ccnc3ncnn32)CC1)c1ccccn1,7.04%
17,Fc1cccc(N2C[C@H]3CCN(c4cccnc4)C[C@H]3C2)c1,61.5%
18,CN(Cc1ccsc1)C(=O)Nc1ccc(S(C)(=O)=O)cc1,11.9%
19,Cn1cccc(NC(=O)N2CCC(COCc3ccccc3)C2)c1=O (stereo not given),108%
20,CN1CCCC1c1cccc(Cc2ccccc2F)n1 (stereo not given),16.7%
21,Cn1cnc(S(=O)(=O)N2CCO[C@H]3[C@@H](OCC4CC4)CC[C@@H]32)c1,-5.26%
22,Cc1ccc(-c2nnc(CN3CCc4nn(C)c(=O)cc4C3)o2)cc1,106%

row,Structure (SMILES),Percent Effect
1,Cn1cc(NC(=O)N2CCC(OCc3ccccc3)CC2)ccc1=O,103%
2,O=C(NCc1ccccn1)[C@@]12CCO[C@@H]1CCN(c1ncccn1)C2,15.4%
3,c1coc(-c2[nH]c3ncccc3c2CN2CCCOCC2)c1,30.4%
4,Cc1nn(C)c(C)c1-c1c(-c2ccccc2)ncn1[C@H](CO)C(=O)O,1.57%
5,CCn1ncnc1C1CC(=O)NCc2nc(N3CCOCC3)sc21 (stereo not given),25.3%
6,Cc1nn(-c2ccccc2)c2c1C(c1ccc(C(=O)O)cc1)CC(=O)N2 (stereo not given),18.4%
7,Cc1ccc(CNC(C)(C)c2noc(C(C)(C)C)n2)o1,27.1%
8,Cc1nnc(NCc2ccccc2F)c(C#N)c1C,49.5%
9,Cn1ccnc1CN1CCCC(Cc2ccnc3ccncc23)CC1 (stereo not given),43.3%
10,COc1ccccc1N1CCC(NCc2c(C)noc2C)C1 (stereo not given),7.14%
11,O=C(c1cc(=O)n(-c2ccccc2)[nH]1)N1CCCC(c2ccn[nH]2)C1 (stereo not given),59%
12,COc1ccccc1CN1C(=O)O[C@@H]2CN(Cc3cccc(C)n3)C[C@@H]21,-1.67%
13,CC(=O)N1CC[C@H]2CC(=O)N(C3CC3)CC[C@H]2C1,22.2%
14,Cc1ncc(CN2Cc3ccccc3O[C@]3(CC[C@H](CO)CC3)C2)cn1,11.1%
15,NC(=O)N1CC[C@@H]2O[C@@H](COCC(=O)N3CCCC3)CC[C@@H]21,0%
16,Cn1cc(NC(=O)Nc2cccc3cccnc23)ccc1=O,114%
17,Cn1nccc1C(=O)N1C[C@@H]2CC[C@H](Oc3cccc(F)c3)[C@@H]2C1,18%
18,CCCC(=O)N1CC[C@@H]2[C@H](CC1)N(Cc1cccnc1)CCS2(=O)=O,17.3%
19,COCC(=O)N1CCC(C)(c2cc(O)[nH]n2)CC1,17.1%
20,c1cc(CN2CC[C@@H]3[C@@H](CO[C@H]3CN3CCOCC3)C2)cs1,18.1%
21,CCn1nc2c(cc1=O)CN(c1ncnc3ccsc13)CC2,58.6%
22,c1cc(CN2CC[C@H]3O[C@@H](COCC4CCOCC4)CC[C@H]32)ccn1,22%
